Holding throughout (assay): qHTS profiling for inhibitors of Plasmodium falciparum proliferation (AID 504749); also: nearly all actives have a fitted effect of over 60% in size
Conditions in all cases: P. falciparum in erythrocytes, SYBR Green DNA, 72 h; series mostly up to 28.7 µM
Background: Quantitative high-throughput screening tests each substance at several concentrations.

The subject of one experiment is 7G8. The method in brief: (§1)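 SYBR Green fluorescence (ex 485 nm, em 535 nm) reports parasite DNA after 72 h compound exposure of infected red cells at 0.3% parasitemia, 2.5% hematocrit; signal normalized to 0.29 uM artemisinin and vehicle wells.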
The test system of the next experiment is ATS95. A digest of the protocol: as §1
A further experiment deals with CP201. The method in brief: as §1
A further experiment relates to CP203. A digest of the protocol: as §1
Another experiment concerns CP250. The method in brief:
as §1

The test system of a further experiment is CP256. The method in brief: as §1
Another experiment deals with CP262. A digest of the protocol: as §1
A further experiment deals with CP265. A digest of the protocol: as §1
The subject of a further experiment is CP269. A digest of the protocol: as §1
A further experiment deals with CP315. The method in brief:
as §1

The subject of a further experiment is CP325. The method in brief: as §1
A further experiment has as its system CP329. The method in brief:
as §1

The subject of the next experiment is DIV30. The method in brief: as §1
The next experiment concerns ECU. A digest of the protocol: as §1
The subject of another experiment is N140. The method in brief: as §1
The test system of the next experiment is PAD. The method in brief: as §1
The next experiment concerns PC15. A digest of the protocol: as §1
The test system of the next experiment is SC27B. A digest of the protocol:
as §1

A further experiment concerns TAB113. A digest of the protocol: as §1
The subject of another experiment is TAB165. The method in brief:
as §1

Records with an inconclusive call do not appear. Active and inactive are the calls of the source. Calls follow the shape of the dose curve; as a rule, active = well fitted inhibition curve with a large enough effect; inconclusive = small, poorly fitted or top-dose-only effect; inactive = flat fitted curve, though single readings scatter.
Potency is read from the fitted curve at half-maximal effect.

Consider `CCCCC/C(C=O)=C/c1ccccc1`, for which the Potency entry in the experiment on 7G8, in the experiment with ATS95, in the experiment on CP201, in the experiment on CP203, with CP250 and in the experiment on CP256 was “inactive” each time. Also, the Potency entry in the experiment on CP262, in the experiment with CP265, in the experiment with CP269, in the experiment with CP315, in the experiment on CP325 and in the experiment with CP329 was “inactive” in each case. For the same molecule, the Potency result in the experiment with DIV30, in the experiment on ECU, with N140, with PAD, with PC15 and in the experiment with SC27B was “inactive” in each case. The Potency result with TAB113 and with TAB165 was “inactive” in each case.

Turning to `CNC1C(O)C(OC2C(N)CC(N)C(OC3OC(CN)=CCC3N)C2O)OCC1(C)O` (stereo not given), the Potency result with 7G8, in the experiment with ATS95, with CP201, in the experiment with CP203, in the experiment on CP250 and in the experiment with CP256 was “inactive” each time. The Potency entry in the experiment on CP262, in the experiment on CP265, in the experiment with CP269, in the experiment on CP315, in the experiment with CP325 and with CP329 was “inactive” throughout. Further, the Potency result with DIV30, in the experiment with ECU, in the experiment on N140, in the experiment on PAD, in the experiment with PC15 and with SC27B was “inactive” in each case. Besides, the Potency result in the experiment with TAB113 and in the experiment with TAB165 was “inactive” each time.

Take `Cc1cn([C@H]2CC(F)[C@@H](CO)O2)c(=O)[nH]c1=O` (stereo not given in full): the Potency result in the experiment with 7G8, with ATS95, with CP201, in the experiment with CP203, in the experiment on CP250 and with CP256 was “inactive” in each case. The Potency result in the experiment on CP262, with CP265, with CP269, with CP315, in the experiment on CP325 and with CP329 was “inactive” in each case. The Potency entry in the experiment with DIV30, in the experiment with ECU, in the experiment with N140, in the experiment on PAD, in the experiment on PC15 and with SC27B was “inactive” in each case. Further, the Potency entry in the experiment with TAB113 and in the experiment on TAB165 was “inactive” in each case.

Turning to `CC12C=CC(=O)C=C1[C@@H](F)CC1C2C(O)CC2(C)C1CC[C@]2(O)C(=O)CO` (stereo not given in full), the Potency entry in the experiment with 7G8, in the experiment on ATS95, with CP201, in the experiment with CP203, in the experiment with CP250 and with CP256 was “inactive” in each case. The Potency entry in the experiment with CP262, in the experiment with CP265, in the experiment with CP269, with CP315, in the experiment on CP325 and in the experiment with CP329 was “inactive” each time. The Potency entry in the experiment on DIV30, in the experiment on ECU, with N140, in the experiment on PAD, in the experiment on PC15 and with SC27B was “inactive” throughout. Also, the Potency entry in the experiment on TAB113 and in the experiment on TAB165 was “inactive” throughout.

With `C[C@]12CC[C@@H]3c4ccc(O)cc4CC[C@H]3[C@@H]1C[C@H](O)C2O` (stereo not given in full), the Potency result with 7G8, in the experiment on ATS95, with CP201, in the experiment on CP203, in the experiment on CP250 and with CP256 was “inactive” in each case. Further, the Potency entry in the experiment with CP262, in the experiment on CP265, with CP269, in the experiment with CP315, in the experiment with CP325 and in the experiment on CP329 was “inactive” in each case. Moreover, the Potency entry with DIV30, in the experiment on ECU, in the experiment on N140, in the experiment with PAD, in the experiment on PC15 and with SC27B was “inactive” in each case. Moreover, the Potency entry in the experiment on TAB113 and with TAB165 was “inactive” in each case.

Regarding `CC[C@@H](C)C(N)C(=O)O` (stereo not given in full), the Potency entry with 7G8, with ATS95, in the experiment with CP201, in the experiment on CP203, in the experiment on CP250 and in the experiment on CP256 was “inactive” each time. Further, the Potency result with CP262, in the experiment on CP265, in the experiment with CP269, in the experiment on CP315, with CP325 and with CP329 was “inactive” throughout. Besides, the Potency result in the experiment with DIV30, in the experiment with ECU, in the experiment on N140, with PAD, in the experiment on PC15 and with SC27B was “inactive” throughout. For the same molecule, the Potency result with TAB113 and in the experiment on TAB165 was “inactive” in each case.

Consider `COC(c1ccccc1)(c1ccccc1)C(Oc1nc(C)cc(C)n1)C(=O)O` (stereo not given), for which the Potency entry in the experiment with 7G8, with ATS95, in the experiment on CP201, with CP203, in the experiment with CP250 and in the experiment on CP256 was “inactive” throughout. Also, the Potency result in the experiment with CP262, in the experiment with CP265, with CP269, with CP315, with CP325 and in the experiment on CP329 was “inactive” each time. For the same molecule, the Potency entry in the experiment with DIV30, in the experiment with ECU, in the experiment on N140, in the experiment on PAD, in the experiment with PC15 and with SC27B was “inactive” in each case. In addition, the Potency result with TAB113 and in the experiment on TAB165 was “inactive” in each case.

For `OCC1O[C@@H](O[C@@H]2C(CO)OC(O)C(O)C2O)C(O)C(O)C1O` (stereo not given in full), the Potency result in the experiment on 7G8, in the experiment on ATS95, in the experiment with CP201, in the experiment on CP203, in the experiment with CP250 and in the experiment with CP256 was “inactive” throughout. Further, the Potency entry in the experiment on CP262, in the experiment on CP265, in the experiment on CP269, in the experiment on CP315, in the experiment on CP325 and with CP329 was “inactive” each time. For the same molecule, the Potency entry in the experiment on DIV30, in the experiment with ECU, in the experiment with N140, in the experiment with PAD, with PC15 and in the experiment with SC27B was “inactive” each time. In addition, the Potency result in the experiment with TAB113 and in the experiment with TAB165 was “inactive” in each case.

`CC(C)C[C@@H](NC(=O)[C@@H](Cc1ccccc1)NC(=O)c1cnccn1)B(O)O`: the Potency with 7G8 is 0.0398 µM (active); in the experiment with ATS95, 0.112 µM (active); in the experiment on CP201, 0.536 µM (active); with CP203 it was 0.338 µM (active); in the experiment with CP250, 0.126 µM (active); in the experiment on CP256, 0.141 µM (active). Also, the Potency with CP262 is 0.12 µM (active); in the experiment with CP265, 0.141 µM (active); in the experiment on CP269, 0.151 µM (active); with CP315 it was 0.379 µM (active); with CP325, 0.151 µM (active); in the experiment with CP329, 0.12 µM (active). Besides, the Potency with DIV30 was 0.338 µM (active); in the experiment with ECU it was 0.126 µM (active); in the experiment with N140 it was 0.1 µM (active); with PAD, 0.141 µM (active); in the experiment on PC15 it was 0.316 µM (active); with SC27B, 0.141 µM (active). The Potency in the experiment on TAB113 is 0.1 µM (active); in the experiment with TAB165, 0.0708 µM (active).

On to `C[C@@H]1C(SC2Cn3cnc[n+]3C2)=C(C(=O)[O-])N2C(=O)[C@H]([C@@H](C)O)[C@@H]12` (stereo not given in full), for which the Potency entry in the experiment on 7G8, in the experiment with ATS95, in the experiment on CP201, with CP203, with CP250 and with CP256 was “inactive” in each case. For the same molecule, the Potency entry with CP262, in the experiment on CP265, in the experiment on CP269, in the experiment with CP315, with CP325 and in the experiment on CP329 was “inactive” in each case. Moreover, the Potency entry with DIV30, in the experiment on ECU, in the experiment on N140, in the experiment with PAD, in the experiment on PC15 and in the experiment with SC27B was “inactive” in each case. In addition, the Potency entry in the experiment on TAB113 and in the experiment with TAB165 was “inactive” throughout.

For `O=C1CC[C@H](C(=O)N[C@@H]2C[C@H]2c2ccccc2)N1`, the Potency result with 7G8, in the experiment on ATS95, in the experiment on CP201, in the experiment on CP203, in the experiment on CP250 and in the experiment on CP256 was “inactive” throughout. Besides, the Potency entry in the experiment on CP262, with CP265, in the experiment on CP269, in the experiment with CP315, in the experiment on CP325 and in the experiment with CP329 was “inactive” throughout. Moreover, the Potency result in the experiment with DIV30, with ECU, in the experiment with N140, in the experiment with PAD, in the experiment with PC15 and with SC27B was “inactive” each time. In addition, the Potency result with TAB113 and with TAB165 was “inactive” each time.

Source of the values: PubChem BioAssay (NCATS).
